Experiment [1] in a line: qHTS assay to identify small molecule agonists of the estrogen receptor alpha (ER-alpha) signaling pathway in the presence of an antagonist - cell viability counter screen (AID 1259386).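 Also: cells exposed to compounds for 22 h at 37 °C before the viability read; nearly all actives have a fitted effect of over 30% in size.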 Also: potency is read from the fitted curve at half-maximal effect. The procedure, abridged: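 Steps: 5-day stripped-FBS culture; seed and incubate 24hr; add ICI-182,780 (10.0nM final); pin 15-point compound titration; incubate 22hr at 37C; add CellTiter-Fluor at 21hr; read fluorescence.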

Experiment [2] addresses Progesterone receptor (Homo sapiens) (UniProt P06401). Nature of the experiment: qHTS assay to identify small molecule agonists of the progesterone receptor (PR) signaling pathway (AID 1346784; calls by dose curve; also: nearly all actives have a fitted effect of over 30% in size). The method in brief:
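Seed PR-UAS-bla HEK 293T cells (2% charcoal-stripped FBS), incubate 6 hr at 37C; add compounds in DMSO, 16 hr at 37C; add LiveBLAzer B/G substrate, 2 hr RT; read fluorescence intensity.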
(In qHTS, concentration-response curves come from the screen itself.)

The target is the same in experiment [3]. As to the kind of experiment: qHTS assay to identify small molecule antagonists of the progesterone receptor (PR) signaling pathway (AID 1346795; active = well fitted inhibition curve with a large enough effect in the signal ratio in the repeat runs, not every such curve was filed as active; the % refers to the signal ratio). The procedure, abridged:
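Screening used a GripTite HEK293T line with PR-responsive UAS-beta-lactamase. Cells were challenged with compound in the presence of 1 nM R5020 final for 16 hr at 37C; B/G FRET substrate, 2 hr room temperature, fluorescence.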

Experiment [4] can be described thus: qHTS assay to identify small molecule antagonists of the progesterone receptor (PR) signaling pathway - cell viability counter screen (AID 1346798). Also: series mostly up to about 92 µM; nearly all actives have a fitted effect of over 50% in size. The method in brief: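 Measures cytotoxicity in parallel with the PR antagonist reporter read: HEK293T PR-UAS-bla cells get compound and R5020 for 16 hr, and remaining viable cells are quantified by CellTiter-Glo luminescence.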

Experiment [5] is described as follows: qHTS assay to identify small molecule agonists of the progesterone receptor (PR) signaling pathway - cell viability counter screen (AID 1346799; calls by dose curve; also: nearly all actives have a fitted effect of over 45% in size). The method in brief: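 Using the same plates as the PR reporter screen, HEK293T PR-UAS-bla cells received compounds for 16 hr at 37C and were then lysed with CellTiter-Glo; luminescence was read 30 min later at room temperature.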

Experiment [6] in a line: qHTS assay to identify small molecule antagonists of the TGF-beta/Smad signaling pathway - cell viability counter screen (AID 1346824). Also: nearly all actives have a fitted effect of over 50% in size. The procedure, abridged:
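Cytotoxicity counter-screen run in the same wells as the beta-lactamase Smad reporter read: CellTiter-Glo luminescence after 30 min at room temperature. HEK 293T SBE-bla cells had 5 hr compound exposure at 37 C with TGF-beta1 (0.25 ng/mL stock).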

A short description of experiment [7]: qHTS assay to identify small molecule agonists of the TGF-beta/Smad signaling pathway - cell viability counter screen (AID 1346829). Also: top concentration of the series differs between compounds; nearly all actives have a fitted effect of over 45% in size. The procedure, abridged: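 Here the cytotoxicity of library compounds is measured in SBE-bla HEK 293T cells treated for 5 hr, using CellTiter-Glo added to wells already read for the beta-lactamase reporter.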
Experiment [8] is described as follows: qHTS assay to identify small molecule agonists of the TGF-beta/Smad signaling pathway (AID 1346859; active = well fitted activation curve with a large enough effect in the signal ratio in the repeat runs, not every such curve was filed as active; the % refers to the signal ratio; also: series mostly up to about 77 µM). The method in brief: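 Beta-lactamase reporter activity downstream of Smad binding elements was measured in stably transfected HEK 293T cells; compounds were incubated for 5 hr, substrate for 2 hr at room temperature.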
The target in experiment [9] is Thyrotropin-releasing hormone receptor (Homo sapiens) (UniProt P34981). As to the kind of experiment: qHTS assay to identify small molecule antagonists of the thyrotropin-releasing hormone receptor (TRHR) signaling pathway (AID 1346877; active = well fitted inhibition curve with a large enough effect in the repeat runs, not every such curve was filed as active; also: series mostly up to about 51 µM). The method in brief: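 Human TRHR in HEK293 cells; inhibition of the intracellular calcium rise triggered by 1 nM TRH was followed by fluorescence over 3 min. Compounds were run at 15 concentrations, three replicates each.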

Experiment [10] has the same target. As to the kind of experiment: qHTS assay to identify small molecule agonists of the thyrotropin-releasing hormone receptor (TRHR) signaling pathway (AID 1346891; calls by dose curve;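 also: HEK293 cells expressing TRHR with calcium dye readout; series mostly up to about 58 µM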). The method in brief: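 Overnight-plated (18 h, 37 °C, 5% CO2) TRHR-Hek293 cells; 2 h calcium dye at 37 °C; compound in DMSO; 3-min kinetic fluorescence read.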
A short description of experiment [11]: Human pregnane X receptor (PXR) small molecule agonists, qHTS cell viability counter screen (AID 1346977). Also: nearly all actives have a fitted effect of over 50% in size. Also: potency is read from the fitted curve at half-maximal effect. The procedure, abridged: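 After a 5hr pre-incubation, PXR-Luc HepG2 cells received compounds plus positive control in DMSO and were kept 24hr at 37C. Cell viability was quantified by fluorescence from CellTiter-Fluor added for the final hour.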
A short description of experiment [12]: Caspase-3/7 induction in HepG2 cells by small molecules, qHTS assay (AID 1346978). Also: nearly all actives have a fitted effect of over 15% in size. The procedure, abridged:
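Caspase-3/7 induction was measured by Caspase-Glo 3/7 luminescence (30 min, room temperature) after a 17 hr compound exposure of wild-type HepG2 cells seeded at 2,000 per well and pre-incubated 5 hr.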

Experiment [13] in a line: Caspase-3/7 induction in CHO-K1 cells by small molecules, qHTS cell viability counter screen (AID 1346979). Also: nearly all actives have a fitted effect of over 35% in size. Also: potency is read from the fitted curve at half-maximal effect. The method in brief:
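Multiplexed with Caspase-Glo 3/7 in CHO-K1 cells, this counter screen added CellTiter-Fluor after 16hr of compound exposure and recorded fluorescence 1hr later.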

Experiment [14] can be described thus: Caspase-3/7 induction in HepG2 cells by small molecules, qHTS cell viability counter screen (AID 1346981). Also: nearly all actives have a fitted effect of over 30% in size. Also: potency is read from the fitted curve at half-maximal effect. The method in brief:
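The parent HepG2 line is plated at 2,000 cells per well and rested 5 hr before compound pinning from DMSO stocks. Following a 16-hr treatment at 37 C, a fluorogenic live-cell substrate (CellTiter-Fluor) reports viability after 1 hr.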

Experiment [15] has as its target Nuclear receptor subfamily 1 group I member 2 (Homo sapiens) (UniProt O75469). As to the kind of experiment: Human pregnane X receptor (PXR) small molecule agonists, qHTS assay (AID 1346982). Also: nearly all actives have a fitted effect of over 35% in size. The method in brief: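 After plating in 5% charcoal-stripped FBS and a 5 hr rest, PXR-Luc HepG2 cells received compounds in DMSO. Following 24 hr at 37 C, ONE-Glo was added and light output read.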

Experiment [16] is described as follows: Caspase-3/7 induction in CHO-K1 cells by small molecules, qHTS assay (AID 1346980). Also: nearly all actives have a fitted effect of over 15% in size. The method in brief:
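Luminescent Caspase-Glo 3/7 read (30min, room temperature) quantified apoptosis induction. Cells were wild-type CHO-K1, treated with compound for 17hr at 37 C and 5% CO2.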

Experiment [17] concerns the target Cytochrome P450 2D6 (Homo sapiens) (UniProt P10635). As to the kind of experiment: Cytochrome P450 Family 2 Subfamily D Member 6 (CYP2D6) small molecule antagonists: luciferase reporter qHTS assay (AID 1671196). Also: nearly all actives have a fitted effect of over 50% in size. Also: potency is read from the fitted curve at half-maximal effect. The method in brief:
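Quantitative HTS of Tox21 chemicals against CYP2D6 using a luminescent proluciferin substrate. After NADPH addition, 1 h room-temperature reaction; luminescence recorded 20 min post detection reagent.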
Background: A reporter such as luciferase makes a cellular process visible.

In experiment [18] the target is Nuclear receptor subfamily 1 group I member 2 (Homo sapiens) (UniProt O75469). Nature of the experiment: Human pregnane X receptor (PXR) activation by small molecules, qHTS assay (AID 1346985). Also: nearly all actives have a fitted effect of over 40% in size. The procedure, abridged:
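DPX-2 cells (HepG2 co-transfected with a PXR response element and a CYP3A4-promoter luciferase construct) were seeded at 2,000 per well, rested 5 hr at 37C, then exposed to DMSO-dissolved compounds for 24 hr. Activation was read as luciferase luminescence.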

Unmarked numbers belong to inactive results. Records with an inconclusive call do not appear. Activity calls are given as the source filed them. Unless noted, calls follow the shape of the dose curve; as a rule, active = well fitted curve in the direction sought with a large enough effect in the repeat runs; inconclusive = weak or mixed curves; inactive = no such curve, though single readings can be large; an effect the other way counts as inactive or inconclusive.

Thyrotropin-releasing hormone receptor (Homo sapiens), sequence (P34981 whole entry, looked up): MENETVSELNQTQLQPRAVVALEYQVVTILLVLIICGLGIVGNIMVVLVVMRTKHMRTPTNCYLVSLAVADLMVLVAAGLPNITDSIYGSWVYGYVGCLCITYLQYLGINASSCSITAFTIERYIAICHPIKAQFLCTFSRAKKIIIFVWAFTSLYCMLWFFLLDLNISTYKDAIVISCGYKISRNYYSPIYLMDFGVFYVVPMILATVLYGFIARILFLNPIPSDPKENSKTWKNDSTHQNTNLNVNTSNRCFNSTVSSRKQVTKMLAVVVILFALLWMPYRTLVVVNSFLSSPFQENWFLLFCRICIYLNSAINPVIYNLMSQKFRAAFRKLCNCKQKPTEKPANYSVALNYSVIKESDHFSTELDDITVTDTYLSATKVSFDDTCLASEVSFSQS
Cytochrome P450 2D6 (Homo sapiens), sequence (P10635 whole entry, looked up): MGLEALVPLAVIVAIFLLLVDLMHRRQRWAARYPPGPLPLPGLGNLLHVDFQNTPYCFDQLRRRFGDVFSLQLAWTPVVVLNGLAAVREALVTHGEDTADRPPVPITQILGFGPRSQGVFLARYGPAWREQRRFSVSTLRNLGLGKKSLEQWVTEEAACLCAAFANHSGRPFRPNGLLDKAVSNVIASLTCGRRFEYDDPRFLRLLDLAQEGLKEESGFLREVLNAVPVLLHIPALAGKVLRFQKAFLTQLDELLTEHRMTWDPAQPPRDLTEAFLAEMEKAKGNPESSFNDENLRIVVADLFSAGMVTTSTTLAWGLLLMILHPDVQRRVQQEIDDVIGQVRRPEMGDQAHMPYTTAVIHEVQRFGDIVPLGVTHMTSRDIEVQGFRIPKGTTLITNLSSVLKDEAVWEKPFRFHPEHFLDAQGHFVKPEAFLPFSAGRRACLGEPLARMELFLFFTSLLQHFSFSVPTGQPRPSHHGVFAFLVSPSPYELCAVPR
Nuclear receptor subfamily 1 group I member 2 (Homo sapiens), sequence (O75469 whole entry, looked up): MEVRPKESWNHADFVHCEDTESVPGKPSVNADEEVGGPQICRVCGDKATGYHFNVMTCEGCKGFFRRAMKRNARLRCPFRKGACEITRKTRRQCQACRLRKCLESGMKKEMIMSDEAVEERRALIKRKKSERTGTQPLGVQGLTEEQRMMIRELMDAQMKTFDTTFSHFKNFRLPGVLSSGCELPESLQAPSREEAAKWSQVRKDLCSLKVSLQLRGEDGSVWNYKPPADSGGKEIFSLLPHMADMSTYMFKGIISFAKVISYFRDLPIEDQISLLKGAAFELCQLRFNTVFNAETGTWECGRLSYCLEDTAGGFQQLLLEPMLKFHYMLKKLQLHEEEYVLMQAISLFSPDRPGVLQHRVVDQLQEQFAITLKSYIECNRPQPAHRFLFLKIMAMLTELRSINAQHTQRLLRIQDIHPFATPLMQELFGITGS
Progesterone receptor (Homo sapiens), sequence (P06401 whole entry, looked up): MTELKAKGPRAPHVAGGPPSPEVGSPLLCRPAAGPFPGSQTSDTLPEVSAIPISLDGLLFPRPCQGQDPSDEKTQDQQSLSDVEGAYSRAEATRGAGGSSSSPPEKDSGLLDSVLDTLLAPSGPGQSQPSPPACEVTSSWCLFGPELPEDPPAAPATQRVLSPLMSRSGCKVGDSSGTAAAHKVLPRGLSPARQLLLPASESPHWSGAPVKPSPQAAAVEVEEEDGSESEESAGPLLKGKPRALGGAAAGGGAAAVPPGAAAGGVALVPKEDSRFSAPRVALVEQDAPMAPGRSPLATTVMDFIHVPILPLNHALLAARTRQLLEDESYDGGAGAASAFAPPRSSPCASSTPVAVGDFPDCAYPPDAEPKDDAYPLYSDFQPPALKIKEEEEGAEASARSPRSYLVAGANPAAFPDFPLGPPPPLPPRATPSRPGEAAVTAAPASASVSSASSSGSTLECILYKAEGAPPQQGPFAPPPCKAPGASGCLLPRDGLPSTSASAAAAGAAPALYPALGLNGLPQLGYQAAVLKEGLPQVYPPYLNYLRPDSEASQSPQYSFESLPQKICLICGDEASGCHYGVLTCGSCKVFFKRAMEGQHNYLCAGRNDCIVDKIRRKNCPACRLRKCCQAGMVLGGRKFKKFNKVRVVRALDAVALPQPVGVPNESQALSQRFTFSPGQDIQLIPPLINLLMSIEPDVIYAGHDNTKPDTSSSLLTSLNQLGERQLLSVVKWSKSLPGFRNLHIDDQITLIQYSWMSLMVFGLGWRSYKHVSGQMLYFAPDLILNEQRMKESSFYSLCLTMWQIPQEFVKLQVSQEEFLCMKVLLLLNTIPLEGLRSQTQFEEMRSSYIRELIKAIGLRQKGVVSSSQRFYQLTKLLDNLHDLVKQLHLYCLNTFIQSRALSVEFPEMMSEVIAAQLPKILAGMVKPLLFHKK

With `CC1=C(Br)C(=O)C(Br)=C/C1=C(/c1ccccc1S(=O)(=O)O)c1cc(Br)c(O)c(Br)c1C`, the Potency was 18.6 µM (active) in experiment [1], 20.8 µM (active) in experiment [11], 18.6 µM (active) in [13] and 37 µM (active) in experiment [14]. The Potency entry in [2], in [3], in [4], in [5], in [6] and in [7] was “inactive” throughout. Besides, the Potency result in experiment [8], in experiment [10], in experiment [12] and in experiment [15] was “inactive” in each case. Also, in [9], the compound was classed as inactive.
In the case of `CCOC(=O)/C=C/C(=O)OCC`, the Potency result in experiment [1], in [2], in experiment [3], in experiment [4], in [5] and in experiment [6] was “inactive” in each case. Moreover, the Potency result in experiment [7], in experiment [8], in experiment [10], in [11], in experiment [12] and in experiment [13] was “inactive” each time. For the same compound, the Potency entry in experiment [16], in experiment [14], in experiment [15] and in experiment [17] was “inactive” in each case. For the same compound, the call in experiment [9] was inactive.
Take `N#CCc1ccc(Cl)cc1Cl`: the Potency result in [1], in [2], in experiment [3], in [4], in experiment [5] and in experiment [6] was “inactive” throughout. For the same compound, the Potency result in experiment [7], in experiment [8], in [10], in experiment [11], in [12] and in [13] was “inactive” throughout. For the same compound, the Potency result in experiment [16], in experiment [14] and in experiment [17] was “inactive” each time. In experiment [9], the compound was called inactive.
`O=C(O)C[C@H](NC(=O)OCc1ccccc1)C(=O)O`: the Potency entry in [1], in experiment [2], in experiment [3], in experiment [4], in experiment [5] and in experiment [6] was “inactive” in each case. Also, the Potency result in experiment [7], in experiment [8], in experiment [10], in experiment [11], in experiment [12] and in experiment [13] was “inactive” in each case. Further, the Potency entry in [15] and in experiment [17] was “inactive” in each case. Further, the compound was classed as inactive in experiment [9].
For the compound `C=C1C[C@@]23CC[C@H]4[C@@](C)(CCC[C@@]4(C)C(=O)O[C@@H]4O[C@H](CO)[C@@H](O)[C@H](O)[C@H]4O)[C@@H]2CC[C@]1(O[C@@H]1O[C@H](CO)[C@@H](O)[C@H](O[C@@H]2O[C@H](CO)[C@@H](O)[C@H](O)[C@H]2O)[C@H]1O[C@@H]1O[C@H](CO)[C@@H](O)[C@H](O)[C@H]1O)C3`, the Potency result in [1], in [2], in [3], in [4], in [5] and in [6] was “inactive” throughout. Further, the Potency entry in experiment [7], in experiment [8], in experiment [10], in experiment [11], in experiment [12] and in [13] was “inactive” throughout. Besides, the Potency result in experiment [16], in experiment [15] and in experiment [17] was “inactive” each time. For the same compound, in [9], the compound was classed as inactive.
Turning to `O=c1[nH]ncc2ccccc12`, the Potency result in [1], in experiment [2], in experiment [3], in experiment [4], in [5] and in experiment [6] was “inactive” in each case. Besides, the Potency entry in experiment [7], in experiment [8], in [10], in [11], in experiment [12] and in [13] was “inactive” in each case. In addition, the Potency entry in [16], in experiment [14], in [15] and in experiment [17] was “inactive” throughout. Moreover, in experiment [9], the result was inactive.
In the case of `CN1CCCN=C1COC(=O)C(O)(c1ccccc1)C1CCCCC1` (stereo not given), the Potency result in experiment [1], in experiment [2], in [3], in [4], in [5] and in experiment [6] was “inactive” in each case. Moreover, the Potency result in [7], in experiment [8], in [10], in [11], in experiment [12] and in experiment [13] was “inactive” in each case. Further, the Potency entry in experiment [16], in experiment [14], in [15] and in experiment [18] was “inactive” throughout. Also, the call in experiment [9] was inactive. Further, the Potency in experiment [17] is 0.617 µM (active).
`Cc1cc(O)c(C)c(C)c1O`: the Potency result in experiment [1], in experiment [2], in [3], in experiment [4], in [5] and in [6] was “inactive” each time. Further, the Potency result in experiment [7], in experiment [8], in experiment [10], in experiment [11], in [12] and in experiment [13] was “inactive” each time. Also, the Potency entry in experiment [16], in [14] and in experiment [15] was “inactive” in each case. The result in experiment [9] was inactive.

These data come from PubChem BioAssay (Tox21).
